# Screening results: PubChem, National Center for Advancing Translational Sciences (NCATS)
# Luc counter: Kinase-Glo luciferase inhibition (counter-screen); Kinase-Glo luciferase, ATP luminescence, 8 min; Potency, µM (doses to about 38.3 µM), for inactives: top-dose activity change, negative = inhibition, actives largely listed as inhibitors; actives 0.28% (n = 200,000); note: nearly all actives have a fitted effect of over 60% in size
#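 Light output from Kinase-Glo luciferase with luciferin and 10 uM ATP in 50 mM imidazole pH 7.2, KCl, MgCl2, Tween 20, BSA; compound pin-delivered, 8-min ambient incubation, then luminescence read.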
# RORg inh: inhibitors of mouse ROR gamma transcriptional activity; Drosophila S2 Gal4-RORgamma UAS-luciferase reporter, 20 h; Potency, µM (doses to about 53.6 µM), without a hit: at the highest dose activity change, negative = inhibition, hits mostly inhibitors; actives 5.4% (n = 310,000); AID 2551; note: nearly all actives have a fitted effect of over 60% in size
# Target sequence (P51450 whole entry, looked up, the tested form may be a part): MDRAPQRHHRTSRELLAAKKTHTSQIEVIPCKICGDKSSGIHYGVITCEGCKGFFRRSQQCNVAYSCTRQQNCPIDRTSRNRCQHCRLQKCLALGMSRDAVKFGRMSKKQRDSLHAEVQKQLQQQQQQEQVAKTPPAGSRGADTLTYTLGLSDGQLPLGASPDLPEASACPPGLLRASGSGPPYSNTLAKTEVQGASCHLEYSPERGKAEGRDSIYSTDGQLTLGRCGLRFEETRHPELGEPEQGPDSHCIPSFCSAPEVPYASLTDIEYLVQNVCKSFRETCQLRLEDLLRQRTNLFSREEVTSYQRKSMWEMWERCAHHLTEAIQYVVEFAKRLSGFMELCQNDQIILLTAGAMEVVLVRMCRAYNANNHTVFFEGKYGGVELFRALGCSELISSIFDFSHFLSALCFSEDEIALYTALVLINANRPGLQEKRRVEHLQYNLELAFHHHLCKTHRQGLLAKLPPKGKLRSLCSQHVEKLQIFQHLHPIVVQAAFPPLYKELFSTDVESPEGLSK
#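 Luminescence from a UAS-regulated Photinus luciferase reporter in stably transfected Drosophila Schneider cells is measured; decreased signal marks ROR gamma inhibition. Fusion expression is induced by 700 uM copper sulfate for 20 hr.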
# VP16 counter: Gal4-VP16 reporter inhibition counter-screen; Drosophila S2 Gal4-VP16 UAS-luciferase, luminescence, 20 h; Potency, µM (titrated, usually from 53.6 µM), for the others: top-dose activity, negative = inhibition, usual class: inhibitors; actives 3.5% (n = 310,000); AID 2546;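 note: Gal4-VP16 expression switched on by copper sulfate through the metallothionein promoter; nearly all actives have a fitted effect of over 50% in size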
# Starred values were filed as active, the others as inactive; ? = inconclusive; . = not tested or not shown; [ ] = remark or other dose. This is a sample that favours compounds with a hit; in the whole collection about 6.2% have one here. Calls come from the whole dose curve; as a rule, active = well fitted curve in the direction sought with a large enough effect; inconclusive = small, poorly fitted or top-dose-only effect, or another doubt; inactive = no such curve, though single readings can be large; an effect the other way counts as inactive or inconclusive. % is set by controls: 0 for no effect and ±100 for the full control effect; potency is the fitted concentration of half-maximal effect.
SMILES,Luc counter,RORg inh,VP16 counter
Cc1ccc(-c2nc(CN3CCCC(C(=O)N4CCOCC4)C3)c(C)o2)cc1 (configuration not stated),.,12%,-2%
Cc1cccc(-n2cc(CN(C)Cc3nccn3C)c(-c3cccc(F)c3)n2)c1,1%,5.6µM*,?
Cc1cc(N2C(=O)C3C4CC(C(Br)C4Br)C3C2=O)no1 (configuration not stated),-6%,4%,-18%
CN(C)C(=O)c1ccc(-c2nc(Nc3ccncc3)c3ccccc3n2)cc1,-2%,-40%,-5%
C#CCOc1ccc(C(=O)N(C)c2ccccc2I)cc1,.,-1%,-1%
CC(C)N(C(=O)COC(=O)c1cccc(N(C)C)c1)c1ccccc1,.,8%,-1%
O=C(c1ccc2c(=O)n(-c3ccccc3)c(=S)[nH]c2c1)N1CCCCC1,1%,8.9µM*,3.2µM*
C/C(=N\NC(=O)c1c(C)nc2ccccn12)c1ccc(N2CCOCC2)cc1,0%,-2%,-8%
CCC[C@H](NC(C)=O)C(=O)N[C@H]1CC(=O)ONCCCC[C@@H](C(N)=O)NC(=O)[C@H](Cc2c[nH]c3ccccc23)NC(=O)[C@H](CCCN=C(N)N)NC(=O)[C@@H](Cc2ccc3ccccc3c2)NC(=O)[C@H](Cc2cnc[nH]2)NC1=O,.,2%,7%
O=S(=O)(O)CC(S)CS (configuration not stated),.,15%,-5%
COc1cc(NC(=O)c2ccc(Cl)cc2)c2ncccc2c1,.,-22%,7%
CCOc1ccc2c(c1)C(C)=CC(C)(C)N2S(=O)(=O)c1ccc(C)cc1,2%,4µM*,?
COc1ccc(-c2nc3nc(SC)nn3cc2C)cc1F,-3%,-2%,25µM*
O=[N+]([O-])c1cc(-c2nc3nc4ccccc4nc3n2CCc2ccccc2)cc([N+](=O)[O-])c1,-1%,15%,?
O=C(c1ccc2c(=O)n(C3CCCC3)c(=S)[nH]c2c1)N1CCCCCC1,-3%,1.3µM*,1µM*
COc1cccc(/C=N/NC(=O)c2cc(-c3ccc(C)cc3)n[nH]2)c1O,-9%,.,.
CCn1cc(CN2CCC(C(=O)Nc3ccc(Oc4cccnc4)cc3)CC2)cn1,.,-18%,0%
CCOc1ccc(NC(=O)Cn2cc(C(=O)C3CC3)c3ccccc32)cc1,.,0%,-7%
CCCNC(=O)c1ccc2snnc2c1,-1%,-42%,3%
CCCC(=O)NC(=S)N1CCN(c2ccc([N+](=O)[O-])cc2)CC1,2%,3.2µM*,?
COc1cccc(CN2CC(C(=O)NCCCn3ccnc3C)CCC2=O)c1 (configuration not stated),.,-31%,1%
Cc1cc(C)c2c(N)c(C(=O)Nc3nccs3)sc2n1,-10%,?,?
Cc1noc(C)c1S(=O)(=O)N1CCN(S(=O)(=O)c2ccccc2C#N)CC1,.,-4%,-8%
Cc1c(Br)c([N+](=O)[O-])nn1CC(=O)N(C)Cc1ccccc1,-2%,14%,-9%
CCn1c(-c2ccc(-c3ccccc3)cc2)c[nH]c1=S,-6%,1.8µM*,1.6µM*
SMILES,Luc counter,RORg inh,VP16 counter
CCOC(=O)c1oc2ccc(S(=O)(=O)n3nc(-c4ccccc4)cc3N)cc2c1C,1%,-36%,11µM*
COc1ccc(CC(=O)NC(C)c2nnc(SCCC(=O)Nc3ccccc3)n2C)cc1 (configuration not stated),-3%,20%,-3%
COc1ccccc1-n1c(-c2ccco2)n[nH]c1=S,.,-41%,-2%
O=C(CSc1nccc(=O)[nH]1)c1ccccc1Br,-4%,2%,12%
O=C(CSc1nc2nn(-c3ccccc3)c(=O)c-2c2n1CCCCC2)NCCCc1ccccc1,0%,29%,0%
COc1ccc(S(=O)(=O)N2CCOCC2)cc1C(=O)N1CCCCC1,.,-22%,3%
CCCOc1cccc(C(=O)Nc2cccnc2)c1,13%,45%,16%
CCCCCCN,.,-10%,-14%
CC(C)C[C@H](NC(=O)[C@H](C)NC(=O)CNC(=O)[C@H](CCCCN)NC(=O)[C@H](CCCN=C(N)N)NC(=O)[C@H](C)NC(=O)[C@H](Cc1ccccc1)NC(=O)[C@@H](N)CCCN=C(N)N)C(=O)N[C@@H](CCCN=C(N)N)C(=O)N[C@@H](CCC(N)=O)C(=O)N[C@@H](CCCCN)C(=O)N[C@@H](CC(N)=O)C(=O)N[C@H](C(N)=O)C(C)C,.,6%,-15%
Cc1[nH]c(=O)c(C#N)c(C)c1Cc1ccc(Cl)cc1Cl,-2%,0%,-7%
CC(=O)c1cccc(NC(=S)NC(=O)c2ccc(Br)cc2)c1,2%,5.6µM*,10µM*
NCCNc1ncnc2ccc(Cl)cc12,-1%[7.66 µM],.,.
COc1ccc(NC(=O)CSc2n[nH]c(-c3ccccn3)n2)cc1,.,16µM*,?
Cc1cccc(-c2nn(C(=S)Nc3ccccc3)cc2-c2ccnc3ccccc23)n1,.,?,-23%
O=C(Cc1ccccc1)Nc1cccc(N2C(=O)C=CC2=O)c1,-1%,3.5µM*,5µM*
COc1ccccc1-n1c(=O)c2c3c(sc2n2c(=S)[nH]nc12)CCC3,3%,13µM*,-30%
CC(C)CCN(C(=S)Nc1cccc(F)c1)C(C)c1cccs1 (configuration not stated),3%,20µM*,?
CCOc1ccccc1NC(=O)c1nc(S(=O)(=O)Cc2ccccc2)ncc1Cl,.,10µM*,4.5µM*
CCOCCCNc1nc2ccccc2[nH]1,0%,19%,2%
O=C(NC(=S)Nc1nc(-c2ccc(Br)cc2)cs1)c1ccco1,-2%,2.8µM*,8%
O=c1[nH]c2ccccc2nc1/C=C/c1ccc(F)cc1,.,50%,-2%
Cc1noc(C)c1-c1ccc2ncnc(NCc3cccs3)c2c1,.,-19%,-8%
O=C(Nc1nc(-c2ccccc2)cs1)c1ccco1,.,26%,-2%
Cc1ccc(-c2nc(NCC3CCCO3)sc2C)cc1 (configuration not stated),4%,11µM*,-10%
Cn1c(O)c(N=NC(=O)CNC(=O)c2ccccc2)c2ccccc21,.,-19%,6%
SMILES,Luc counter,RORg inh,VP16 counter
O=C(O)c1cccc(N2C(=S)N=C(Nc3ccccc3)C23CCCCC3)c1,-2%,-1%,16%[10 µM]
O=C(NCc1ccccc1)c1cc(S(=O)(=O)N2CCCCC2)ccc1N1CCOCC1,3%,6%,1%
CC(C)C(=O)Nc1ncc(Cc2cccc(Cl)c2)s1,1%,11µM*,?
CCCCn1c(/C=N/Nc2nc3ccccc3[nH]2)nc2ccccc21,3%,1.8µM*,1.6µM*
COc1ccc(NC(=O)c2nc[nH]c2C(=O)Nc2ccccc2C)cc1,0%,3.2µM*,8.9µM*
CC(Cc1ccc(O)c(O)c1)(NN)C(=O)O (configuration not stated),-3%,-10%,-17%
CCc1n[nH]c(=S)n1/N=C/c1ccc2c(c1)OCO2,-1%,11µM*,?
Cc1noc(C)c1-c1ccc2ncnc(NC3CCCc4ccccc43)c2c1 (configuration not stated),.,28µM*,-4%
O=C(N/N=C/c1c[nH]c2ccccc12)c1ccn[nH]1,-6%,42%,-7%
O=S(=O)(c1ccccc1)N1CC=C(c2ccccc2)CC1,-1%,14%,-18%
